Assay outcomes from PubChem BioAssay.
eIF4H inh: inhibitors of RNA binding by human eIF4H; Q15056; eIF4H fluorescence polarization binding assay; inhibition, % at 35 µM; 0.94% of 290,000 active; AID 2012;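 note: calls also rest on retests at 20 µM and on dose response follow-up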
PABP1 MLLE inh: blocks PAM2 peptide binding to the PABP1 MLLE domain. 0.36% of 360,000 active. inhibition, % at 20 µM. P11940. GST-MLLE / FITC-PAM2 fluorescence polarization; in the data active = inhibition above about 35%, passing the limit was not always enough;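 note: plate controls were DMSO wells with GST-MLLE for no effect and wells lacking GST-MLLE protein for full effect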
eIF4E-4G inh: eIF4E/eIF4G interaction inhibition in translation initiation | P63073+Q04637 | TR-FRET eIF4E-eIF4GI(517-606) binding, 2 h | inhibition, % at 21.7 µM | 0.37% of 220,000 active;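 active = inhibition above about 30%, limit read from the data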;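 note: 0% = full FRET control wells and 100% = background wells lacking eIF4GI fragment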
PABP polyA inh: PABP-poly(A) binding inhibition; PABP-poly(A) RNA binding, fluorescence polarization; calls only at 35 µM; 1% of 290,000 active; AID 2014;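 note: calls also rest on retests at 20 µM and on dose response follow-up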
* marks the source's active call; other numbers are inactive results; i = inactive; ? = inconclusive; . = no result shown; + = active, no number; [ ] = remark or other dose. Rows were chosen to be rich in hits. Some 1.5% of all compounds tested hit in one or more screens of this group. Unless noted, the rule behind the calls is not given here.

SMILES | eIF4H inh | PABP1 MLLE inh | eIF4E-4G inh | PABP polyA inh
O=C(C(NS(=O)(=O)c1cccs1)c1ccccc1)N1CCN(c2ccccc2)CC1 (configuration not stated) | 64.3* | 16.9 | -5.6 | +
O=C1C(=Cc2cccc(O)c2O)SC(=S)N1CCCN1CCOCC1 | . | 16.2 | . | .
Cc1nn(C)c(C(=O)NC(=S)Nc2ccc([N+](=O)[O-])cc2)c1Cl | -7.4 | 39.9* | . | i
C[C@@H](O)CNC(=O)c1[nH]cnc1C(=O)N[C@H](C)c1ccccc1 | . | 0.2 | . | .
N#CC1=C(N)C2=C(N3CCCCC3)CCCC2C1(C#N)C#N (configuration not stated) | 109.6* | 38.5* | -2.2 | +
O=C(OC1CCCCC1)c1ccc2c(c1)C1C=CCC1C(C(=O)O)N2 (configuration not stated) | 92.8* | . | 62.3*[fluorescence artefact?] | +
Cc1cccc(S(=O)(=O)C(C#N)c2nc3ccccc3nc2N2CCCC2)c1 (configuration not stated) | 122.4* | -11.9 | 2.6 | +
Cc1ccc(C(=O)NCC(=O)N2CCN(c3ccccc3O)CC2)s1 | . | -8.7 | . | .
COc1ccc(C(=O)N2CCN(S(=O)(=O)c3ccc(C)cc3C)CC2)cc1S(=O)(=O)N1CCOCC1 | . | 4.2 | . | .
CCC(C)Cn1c(C(C)C)nc2ccccc21 (configuration not stated) | -3.7 | 6.3 | -2.2 | i
CCCSC1=N/C(=C\C=C\c2ccco2)C(=O)S1 | 93.8* | -12.8 | 3.0 | +
COCCN(C(=O)COC(=O)C12CC3CC(CC(O)(C3)C1)C2)c1c(N)n(Cc2ccccc2)c(=O)[nH]c1=O | . | -20.0 | . | .
C=CCSc1nnc2c(n1)OC(c1c(C)[nH]n(-c3ccccc3)c1=O)Nc1ccccc1-2 (configuration not stated) | ? | 6.8 | 1.8 | +
O=C(CCS(=O)(=O)c1ccc(Br)cc1)NCc1cccs1 | 30.0 | 5.6 | 5.3 | i
OC[C@@H](O)C(O)[C@@H](O)CO (some centres not stated) | . | -6.5 | . | .
CCCn1c(CC)nc([N+](=O)[O-])c1Sc1ncn[nH]1 | . | 25.4 | . | .
N=c1n(CCN2CCCC2)c2ccccc2n1CC(O)c1ccco1 (configuration not stated) | 17.3 | 44.0* | 3.8 | i
COC(=O)C1=C(C)NC(=O)/C1=C\c1cc(C)n(-c2ccccc2C)c1C | 56.6* | -13.3 | 0.8 | +
CC(C)(C)c1ccc(CC(=O)N2CCC2(C)C(=O)NCc2ccc3c(c2)OCO3)cc1 (configuration not stated) | . | 1.2 | . | .
CC(=O)Nc1ccc2nc3ccccc3nc2c1 | 34.7 | 41.6* | -1.4 | i
COc1ccc(CNC(=O)C2Cc3c(-c4cccc(F)c4)ccnc3O2)cc1OC (configuration not stated) | . | 14.3 | . | .
O=C1c2ccccc2-c2n[nH]c3cccc1c23 | . | 73.5* | . | .
COc1ccc(/C=C2\SC(N)=NC2=O)cc1Br | 8.4 | -7.9 | . | i
CCOc1cc(-c2cc(-c3ccc(C)cc3)nc(N)c2C#N)ccc1O | 57.5* | -40.1 | 4.2 | +
C=CCn1c(SCC#N)nnc1-c1ccc2ncccc2c1 | -7.0 | -5.4 | 97.6* | i
SMILES | eIF4H inh | PABP1 MLLE inh | eIF4E-4G inh | PABP polyA inh
COc1ccc2ccccc2c1C1CC(=O)N2CN(C)CSC2=C1C#N (configuration not stated) | 4.2 | 6.0 | 49.0*[fluorescence artefact?] | i
C[C@@H]1CCCCO[C@H](CN(C)Cc2ccc3c(c2)OCO3)[C@@H](C)CN([C@H](C)CO)C(=O)c2cc(NC(=O)c3ccccc3)ccc2O1 | . | -9.4 | . | .
Cc1cn([C@H]2C[C@H](O)[C@@H](CNC/C=C/c3ccccc3[N+](=O)[O-])O2)c(=O)[nH]c1=O | . | -0.8 | . | .
CC1(C)Nc2cccc3cccc(c23)N1 | . | 18.9 | . | .
COCCCN1CN(S(=O)(=O)c2ccc(Cl)cc2)c2nc3ccccc3nc21 | 50.1* | 15.6 | 4.8 | +
C[C@H](CO)N1C[C@H](C)[C@H](CN(C)C(=O)NC2CCCCC2)Oc2ncc(Br)cc2C1=O | . | 4.2 | . | .
O=C(CSc1ncnc2sc3c(c12)CCC3)N1CCOCC1 | 62.1* | 12.3 | . | i
Cc1cc(C(=O)OCC(=O)N2CC(=O)Nc3ccccc32)c(C)n1-c1ccc(F)cc1 | 12.3 | -7.0 | 1.0 | i
O=C(CSc1cccc[n+]1[O-])NC1CCCCC1 | . | -5.9 | . | .
COCc1cc(=O)n2[nH]c(N)nc2n1 | 5.7 | -0.2 | -12.1 | i
CCOC(=O)C(CSCC(=O)c1ccc(Cl)cc1Cl)NC(=O)OC(C)(C)C (configuration not stated) | -7.2 | 48.7* | -1.0 | i
